# Results from PubChem BioAssay.
# Values joined by “and” are separate entries in the source; they are usually repeats but may differ in a detail not shown here. Identical values can stand only once. Active and inactive are the calls of the source.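 How the source made its calls, unless noted: active means thallium flux through the channel raised or lowered by more than 3 SD from vehicle-only wells, actives on both sides; inactive means the rest.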
# Columns and labels:
# [1] = stimulators of nuclear beta-catenin in C2C12, primary screen, imaging, WNT3A-conditioned medium, mouse C2C12, NPC library (AID 1117326; in the data active means nuclear beta-catenin stimulation mostly above about 4.2%, no sharp cut-off; inactive means mostly below about 10%); details: stronger effect = higher value
# [2] = stimulators of insulin release from INS-1E, primary screen, cell-based, 5 mM glucose, NPC library (AID 1117329;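 active means compound raises insulin release from rat beta cells at 5 mM glucose, no numeric limit stated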); details: rat INS-1E insulin secretion, at 10 µM, stronger effect = higher value
# [3] = growth inhibition of GSK3B-pretreated HCT116 cells – cell-based, CellTiter-Glo, 0.2 to 20 µM (AID 1117336;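 active means compounds lowering colon cancer cell viability after pretreatment blocking the GSK3B kinase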); details: HCT116 viability after GSK3B inhibitor, at 20 µM, stronger effect = higher value
# [4] = inhibition of endothelial tube formation, primary screen, imaging, VEGF stimulated, CD31 staining, tube area, NPC library (AID 1117340;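 active means compound that reduces growth-factor-driven endothelial tube area in a mixed cell culture, no cutoff stated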); details: VEGF-stimulated ADSC/ECFC co-culture, at 10 µM, stronger effect = higher value
# [5] = glucagon-like peptide 1 release enhancers, primary assay, NCI-H716 cell line, NPC library (AID 1117341;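 active means compound raises GLP1 secretion from the human gut endocrine cells, with no numeric limit stated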); details: NCI-H716 cells, at 10 µM, stronger effect = higher value
# [6] = HCT116 colon cancer cell growth inhibition, primary screen, CellTiter-Glo luminescence, NPC library (AID 1117342;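 active means compounds that lower survival of HCT116 colon cancer cells in the luminescence readout, no numeric limit stated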); details: at 20 µM (top of the series)
# [7] = CellTiter-Glo luminescent readout of SW480 viability loss, NPC library primary (AID 1117343;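 active means compounds that lower viability of the colon cancer cells in the luminescence readout, with no numeric limit stated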); details: CellTiter-Glo luminescence; at 20 µM (top of the series)
# [8] = decreased DLD-1 cellular survival, CellTiter-Glo luminescent readout, NPC compound collection, primary HTS (AID 1117346;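 active means compounds that lower survival of DLD-1 colon cancer cells in the luminescence readout, no cutoff given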); details: DLD-1 viability, CellTiter-Glo luminescence; at 20 µM (top of the series)
# [9] = molecular target: 6-phosphogluconate dehydrogenase, decarboxylating (Homo sapiens) (UniProt P52209); test: 6PGD enzyme inhibitors, primary screen, biochemical, human, recombinant enzyme, NADPH absorbance (AID 1159550;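 active means at least 20% inhibition of 6-phosphogluconate dehydrogenase activity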); details: recombinant 6PGD, NADPH absorbance 341 nm; at 10 µM; stronger effect = higher value
# Sequence of 6-phosphogluconate dehydrogenase, decarboxylating (Homo sapiens) (P52209 whole entry, looked up): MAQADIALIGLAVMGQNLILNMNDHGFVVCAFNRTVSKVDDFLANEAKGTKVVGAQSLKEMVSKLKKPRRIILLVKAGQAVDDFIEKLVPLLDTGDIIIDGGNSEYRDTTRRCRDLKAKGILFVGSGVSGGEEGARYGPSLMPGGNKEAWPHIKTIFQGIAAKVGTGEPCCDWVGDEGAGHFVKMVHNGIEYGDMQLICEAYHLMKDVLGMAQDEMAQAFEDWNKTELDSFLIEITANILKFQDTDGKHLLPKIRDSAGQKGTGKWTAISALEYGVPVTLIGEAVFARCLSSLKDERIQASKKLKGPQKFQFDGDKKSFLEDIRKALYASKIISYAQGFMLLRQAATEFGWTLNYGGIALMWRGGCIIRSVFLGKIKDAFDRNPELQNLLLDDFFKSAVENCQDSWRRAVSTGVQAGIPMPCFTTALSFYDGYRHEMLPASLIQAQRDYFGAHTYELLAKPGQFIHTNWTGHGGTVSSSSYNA
# [10] = survival rescue of mitochondrial mutant cells in low glucose, primary screen, MELAS cybrids, Rieske KO mouse fibroblasts, CellTiter-Glo (AID 1508586;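 active means mean z-score across replicates of 1.96 or higher in either the MELAS or the Rieske mutant cell line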;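 further: z relative to plate mean and SD of compound and empty wells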)
# [11] = differential killing of epithelial or mesenchymal cells, primary screen, imaging, PC-3E GFP, TEM4-18 mCherry, co-culture (AID 1345086;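 active means compounds killing one labelled cell type while sparing the other, by normalised counts and ratio limits, not self-fluorescent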;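 on all read-outs here: cells exposed to compound for 72 h before imaging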;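 on red/green cell ratio (normalised): normalised mesenchymal count divided by normalised epithelial count so high means epithelial killing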); details: imaging cell counts, at 1 µM; for red/green cell ratio (normalised): actives lie on both sides, counts scaled to control wells, 1 = unselective
# [12] = sensitizers of A549 cells to miR-34 induction, primary screen, imaging, A549 dox-inducible miR-34, nuclei and caspase counts (AID 1347080;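 active means compounds whose cell count with miR-34 switched on is under 0.7 times the count with it off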); details: A549 miR-34 inducible, Hoechst nuclei count, 48 h
# F380Y = test: modulators of BK channel variants, profiling panel, selectivity assay, cell-based, U2OS BacMam, thallium flux, beta subunits (AID 1259406); details: at 30 µM;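 further: initial slope of Thallos dye fluorescence rise after thallium is added; log ratio against the mean of 0.3% DMSO vehicle wells on the same plate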
# F380Y/beta1 = test: as above; details: at 30 µM
# F380Y/beta2Delta = test: as above; details: at 30 µM
# F380Y/beta4 = test: as above; details: at 30 µM
# [13] = molecular target: Calcium-activated potassium channel subunit alpha-1 (Homo sapiens) + Leucine-rich repeat-containing protein 26 (Homo sapiens) (UniProt Q12791+Q2I0M4); test: as above; details: F380Y/Slo1WT/gamma1, at 30 µM
# Sequence of Calcium-activated potassium channel subunit alpha-1 (Homo sapiens) + Leucine-rich repeat-containing protein 26 (Homo sapiens) (Q2I0M4 whole entry, looked up, one chain of several): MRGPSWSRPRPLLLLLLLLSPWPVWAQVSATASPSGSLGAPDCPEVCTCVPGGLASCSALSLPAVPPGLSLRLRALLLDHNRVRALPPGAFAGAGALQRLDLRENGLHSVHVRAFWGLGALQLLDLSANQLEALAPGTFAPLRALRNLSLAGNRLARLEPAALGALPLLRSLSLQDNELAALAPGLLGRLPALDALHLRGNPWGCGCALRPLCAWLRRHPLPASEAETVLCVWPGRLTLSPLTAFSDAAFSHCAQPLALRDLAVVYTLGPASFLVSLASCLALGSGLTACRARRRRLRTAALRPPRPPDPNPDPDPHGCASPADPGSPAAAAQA
# R275C = test: as above; details: at 30 µM
# R275C/beta1 = test: as above; details: at 30 µM
# [14] = MELAS cybrid survival, CellTiter-Glo 48 h, stronger effect = higher value
# [15] = Rieske KO mouse fibroblast survival, CellTiter-Glo 72 h
# [16] = measured here: epithelial PC-3E GFP cell survival
# [17] = measured here: mesenchymal TEM4-18 mCherry cell survival
smiles,measurement,setting,value
c1ccc([C@H]2CN3CCSC3=N2)cc1,nuclear beta-catenin stimulation,[1]; at 10 µM,-0.8% (inactive)
same,nuclear beta-catenin stimulation,"[1]; stimulation, at 2 µM",-0.5%
same,insulin secretion stimulation,[2],0.8% (inactive)
same,viability decrease,[3],-1.75% (inactive)
same,tube area decrease,[4],2.3% (inactive)
same,GLP1 secretion stimulation,[5],-1.2% (inactive)
same,inhibition of viability,[6],-2.5% (inactive)
same,viability decrease (inhibition),[7],-10.8% (inactive)
same,viability decrease (inhibition),[8],-6.9% (inactive)
same,inhibition,[9],-3.99% (inactive)
same,z-score,[10]; [14],-0.321 (inactive) and -0.38 (inactive)
same,z-score,[10]; [15],-0.0854 and -1.67
CC1(C)O[C@@H]2[C@@H](CO[C@@]3(COS(N)(=O)=O)OC(C)(C)O[C@@H]23)O1,nuclear beta-catenin stimulation,[1]; at 10 µM,-1.6% (inactive)
same,nuclear beta-catenin stimulation,"[1]; stimulation, at 2 µM",0.6%
same,insulin secretion stimulation,[2],-0.2% (inactive)
same,viability decrease,[3],-4.2% (inactive)
same,tube area decrease,[4],14.7% (inactive)
same,GLP1 secretion stimulation,[5],-0.1% (inactive)
same,inhibition of viability,[6],-8.2% (inactive)
same,viability decrease (inhibition),[7],-0.9% (inactive)
same,viability decrease (inhibition),[8],-7.1% (inactive)
same,inhibition,[9],5.76% (inactive)
same,red/green cell ratio (normalised),[11],1.43 (inactive)
same,normalised cell number,[11]; [16],1.11
same,normalised cell number,[11]; [17],1.58
same,fold change,"[12]; stronger effect = lower value, cell number ratio, induced over uninduced",0.931 (inactive) and 0.874 (inactive)
same,fold change,[12]; measured here: relative caspase fold change +Dox/-Dox,1.93 and 6.61
same,cell count,"[12]; measured here: total cells with miR-34 induction, stronger effect = lower value",9480 and 11800
same,cell count,[12]; measured here: total cells without miR-34 induction,10200 and 13500
same,z-score,[10]; [14],0.776 (inactive)
same,z-score,[10]; [15],0.627
same,log fold change Tl+ flux,F380Y,-0.00202 (inactive)
same,log fold change Tl+ flux,F380Y/beta1,0.0196 (inactive)
same,log fold change Tl+ flux,F380Y/beta2Delta,0.0184 (inactive)
same,log fold change Tl+ flux,F380Y/beta4,0.0387 (inactive)
same,log fold change Tl+ flux,[13],0.0353 (inactive)
same,log fold change Tl+ flux,R275C,-0.04 (inactive)
same,log fold change Tl+ flux,R275C/beta1,0.0176 (inactive)
CC1COc2c(N3CCN(C)CC3)c(F)cc3c(=O)c(C(=O)O)cn1c23 (configuration not stated),nuclear beta-catenin stimulation,[1]; at 10 µM,-0.3% (inactive)
same,nuclear beta-catenin stimulation,"[1]; stimulation, at 2 µM",-0.9%
same,insulin secretion stimulation,[2],3.4% (inactive)
same,viability decrease,[3],14.4% (inactive)
same,tube area decrease,[4],-15.9% (inactive)
same,GLP1 secretion stimulation,[5],2.5% (inactive)
same,inhibition of viability,[6],0.4% (inactive)
same,viability decrease (inhibition),[7],-9.6% (inactive)
same,viability decrease (inhibition),[8],-8.7% (inactive)
same,inhibition,[9],0.495% (inactive)
same,red/green cell ratio (normalised),[11],0.96 (inactive) and 1.29 (inactive)
same,normalised cell number,[11]; [16],1.1 and 0.91
same,normalised cell number,[11]; [17],1.06 and 1.18
same,z-score,[10]; [14],-0.837 (inactive) and -0.951 (inactive) and -0.349 (inactive)
same,z-score,[10]; [15],-0.0297 and -0.43 and -0.633
same,log fold change Tl+ flux,F380Y,0.0183 (inactive)
same,log fold change Tl+ flux,F380Y/beta1,-0.00501 (inactive)
same,log fold change Tl+ flux,F380Y/beta2Delta,0.0472 (inactive)
same,log fold change Tl+ flux,F380Y/beta4,0.0067 (inactive)
same,log fold change Tl+ flux,[13],0.00974 (inactive)
same,log fold change Tl+ flux,R275C,0.0249 (inactive)
same,log fold change Tl+ flux,R275C/beta1,-0.02 (inactive)
OC(Cn1cncn1)(Cn1cncn1)c1ccc(F)cc1F,nuclear beta-catenin stimulation,[1]; at 10 µM,1.7% (inactive)
same,nuclear beta-catenin stimulation,"[1]; stimulation, at 2 µM",1.1%
same,insulin secretion stimulation,[2],4.05% (inactive)
same,viability decrease,[3],19.2% (inactive)
same,tube area decrease,[4],-10% (inactive)
same,GLP1 secretion stimulation,[5],1% (inactive)
same,inhibition of viability,[6],1.7% (inactive)
same,viability decrease (inhibition),[7],7.1% (inactive)
same,viability decrease (inhibition),[8],2.4% (inactive)
same,inhibition,[9],9% (inactive)
same,red/green cell ratio (normalised),[11],1.28 (inactive)
same,normalised cell number,[11]; [16],1.22
same,normalised cell number,[11]; [17],1.57
same,z-score,[10]; [14],-0.408 (inactive) and -0.874 (inactive) and -0.724 (inactive)
same,z-score,[10]; [15],-0.288 and -0.48 and -0.41
same,log fold change Tl+ flux,F380Y,0.0166 (inactive)
same,log fold change Tl+ flux,F380Y/beta1,-0.0268 (inactive)
same,log fold change Tl+ flux,F380Y/beta2Delta,-0.000209 (inactive)
same,log fold change Tl+ flux,F380Y/beta4,0.0309 (inactive)
same,log fold change Tl+ flux,[13],-0.0185 (inactive)
same,log fold change Tl+ flux,R275C,0.0468 (inactive)
same,log fold change Tl+ flux,R275C/beta1,0.023 (inactive)
